In PubChem BioAssay (NCATS):
Records with an inconclusive call do not appear. Activity calls are given as the source filed them. Calls come from the whole dose curve; as a rule, active = well fitted cell-killing curve with a large enough effect; inconclusive = small, poorly fitted or top-dose-only effect; inactive = flat fitted curve, though single readings scatter.

Tests used:
[1] = Cell Viability - LYMP2-009 (AID 968); note: series mostly up to about 92 µM; nearly all actives have a fitted effect of over 55% in size
[2] = Cell Viability - LYMP2-011 (AID 969); note: nearly all actives have a fitted effect of over 60% in size
Procedure, shortened: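 Cytotoxicity qHTS with ATP content as read-out: lymphoblastoid cells (2500/well) exposed to compound for 24 h at 37 C, then luciferase luminescence measured. Concentration-response data fitted with the standard Hill equation to give AC50.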

[3] = Cell Viability - LYMP2-013 (AID 970); note: series mostly up to about 92 µM; nearly all actives have a fitted effect of over 55% in size
Procedure, shortened: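 qHTS cytotoxicity: ATP-dependent luminescence (CellTiter-Glo, 30 min room temperature) read after 24 h compound exposure at 37 C of 2500 LYMP2-013 lymphoblastoid cells per well. Concentration-response fitted with Hill equation to give AC50.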

[4] = Cell Viability - LYMP2-015 (AID 971); note: nearly all actives have a fitted effect of over 55% in size
Procedure, shortened: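 Cytotoxicity readout: decrease in intracellular ATP (CellTiter-Glo luminescence) in 2500 LYMP2-015 lymphoblastoid cells/well after 24 h compound exposure at 37 C. Concentration-response data fitted with the standard Hill equation to give AC50.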

[5] = Cell Viability - LYMP2-017 (AID 972); note: series mostly up to about 92 µM; nearly all actives have a fitted effect of over 55% in size
Procedure, shortened: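 CellTiter-Glo luminescence (cellular ATP, 30 min RT) measured cytotoxicity after 24 hr compound treatment at 37 C. Cells were a human lymphoblastoid line, LYMP2-017, plated at 2500/well and incubated 5 hr first; concentration-response fitted with Hill equation for AC50.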

[6] = Cell Viability - LYMP2-021 (AID 974); note: nearly all actives have a fitted effect of over 55% in size
Procedure, shortened: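 AC50 values come from Hill-equation fits to CellTiter-Glo luminescence (ATP content), read after 24 hour compound exposure at 37 C of 2500 LYMP2-021 lymphoblastoid cells/well; tetraoctylammonium bromide as positive control.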

[7] = Cell Viability - LYMP2-023 (AID 975)
Procedure, shortened: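 Intracellular ATP, read by CellTiter-Glo luminescence, reports viability after 24 hr compound exposure at 37 C. 2500 lymphoblastoid cells/well (LYMP2-023) seeded 5 hr beforehand; Hill fits give AC50; positive control tetraoctylammonium bromide.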

[8] = Cell Viability - LYMP2-025 (AID 976); note: series mostly up to about 92 µM
Procedure, shortened: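 Cytotoxicity read as loss of intracellular ATP (luciferase luminescence) after 24 h compound treatment at 37 C. Uses LYMP2-025 lymphoblastoid cells in 1536-well format; Hill-equation modelling gives AC50; tetraoctylammonium bromide as positive control.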

[9] = Cell Viability - LYMP2-002 (AID 977); note: series mostly up to about 92 µM
Procedure, shortened: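 Human lymphoblastoid cells (2500/well) in complete medium were preincubated 5 hr at 37 C, then exposed to compounds for 24 hr at 37 C. Intracellular ATP was read by CellTiter-Glo luminescence; AC50 came from Hill-equation concentration-response fits.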

[10] = Cell Viability - LYMP2-006 (AID 978); note: series mostly up to about 92 µM; nearly all actives have a fitted effect of over 60% in size
Procedure, shortened: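 In this cytotoxicity screen, the human lymphoblastoid line grew in complete medium with test compounds for 24 hr at 37 C. Cellular ATP served as the viability signal.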

Measured: outcome

C/C=C/c1ccc(O)c(OC)c1
inactive: all assays above

C=C[C@H]1CN2CC[C@H]1C[C@@H]2[C@@H](O)c1ccnc2ccc(OC)cc12
inactive: all assays above

COc1ccc(C(=O)c2ccccc2)c(O)c1
inactive: all assays above

CCOc1ccc(NC(C)=O)cc1
inactive: all assays above

CCCN(CCC)S(=O)(=O)c1ccc(C(=O)O)cc1
inactive: all assays above

O=C(O)c1ccc(S(=O)(=O)N(Cl)Cl)cc1
inactive: all assays above

CCOc1ccccc1C(N)=O
inactive: all assays above

NC(=O)c1ccccc1O
inactive: all assays above

COc1ccc(C(Cl)=C(c2ccc(OC)cc2)c2ccc(OC)cc2)cc1
inactive: all assays above

NCCNc1cccc2ccccc12
inactive: all assays above

COc1cc([C@H]2Oc3cc([C@H]4Oc5cc(O)cc(O)c5C(=O)[C@@H]4O)ccc3O[C@@H]2CO)ccc1O
inactive: all assays above

OC[C@H]1O[C@@H]2O[C@H]3[C@H](O)[C@@H](O)[C@@H](O[C@H]4[C@H](O)[C@@H](O)[C@@H](O[C@H]5[C@H](O)[C@@H](O)[C@@H](O[C@H]6[C@H](O)[C@@H](O)[C@@H](O[C@H]7[C@H](O)[C@@H](O)[C@@H](O[C@H]8[C@H](O)[C@@H](O)[C@@H](O[C@H]1[C@H](O)[C@H]2O)O[C@@H]8CO)O[C@@H]7CO)O[C@@H]6CO)O[C@@H]5CO)O[C@@H]4CO)O[C@@H]3CO
inactive: all assays above

CCCCC(CC)COC(=O)c1ccc(N(C)C)cc1 (stereo not given)
inactive: all assays above
